This is an account of results in PubChem BioAssay (EPA / NIEHS).

Test [1] can be described thus: ATG_CRE_CIS: Attagene CIS-FACTORIAL HepG2 Assay for human cAMP Responsive Element (CRE) binding protein 3 (AID 2282926). The note with it: HepG2 CRE cis-reporter, Attagene multiplexed mRNA; actives raise or lower the signal. The method in brief:
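Human liver HepG2, transient MRTU transfection, 24 h compound exposure. Total RNA → oligo(dT) RT → PCR → 6-FAM primer extension → HpaI cut → CE. Activity called both directions vs DMSO.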

The target in test [2] is CCAAT/enhancer-binding protein beta (Homo sapiens) (UniProt P17676). Put plainly: ATG_C_EBP_CIS: Attagene CIS-FACTORIAL HepG2 Assay for human CCAAT/Enhancer Binding Protein (C/EBP) beta (AID 2282927). The following applies: HepG2 Attagene cis-factorial transcription factor reporter; actives raise or lower the signal. The method in brief:
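Endogenous C/EBPb-driven reporter transcripts measured in transfected human HepG2 cells at 24 h via RT-PCR and capillary electrophoresis of labelled fragments. Activity fitted in both directions relative to DMSO baseline.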

A short description of test [3]: ATG_DR4_LXR_CIS: Attagene CIS-FACTORIAL HepG2 Assay for human Liver X Receptor (LXR), DR4 submotif (AID 2282929). The following applies: HepG2 Attagene DR4 cis-reporter, mRNA transcription; actives raise or lower the signal. The method in brief: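 Measures endogenous transcription factor activity via a DR4-driven reporter transcript in human HepG2 cells. Compounds incubated 24 h; mRNA quantified by RT-PCR and capillary electrophoresis, analysed as gain or loss of signal versus DMSO.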

The nature of test [4]: ATG_AP_2_CIS: Attagene CIS-FACTORIAL HepG2 Assay for human Activator Protein 2 (AP-2) (AID 2282932). The following applies: HepG2 AP-2 cis-reporter, Attagene transcription factor profiling; actives raise or lower the signal. In a few lines:
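HepG2, transient MRTU transfection, cis-regulated reporters; 24 h compound exposure; RNA isolated, RT-PCR, 6-FAM labelling, HpaI digest, CE fluorescence. DMSO = negative control/baseline, bidirectional fit.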

Test [5] in a line: ATG_BRE_CIS: Attagene CIS-FACTORIAL HepG2 Assay for human Bone Morphogenetic Protein (BMP) Response Element (BRE) (AID 2282933). The note with it: HepG2 BMP response element reporter, Attagene transcription factor profiling; actives raise or lower the signal. The method in brief: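 Read-out: reporter mRNA induction quantified by RT-PCR and capillary electrophoresis after 24 h chemical exposure of transfected HepG2 cells. Endogenous factor activity on the BMP response element; gain or loss fitted against DMSO baseline.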

Test [6] concerns the target Transcription factor E2F1 (Homo sapiens) (UniProt Q01094). In words: ATG_E2F_CIS: Attagene CIS-FACTORIAL HepG2 Assay for human E2F Transcription Factor 1 (AID 2282935). The note with it: HepG2 Attagene cis-reporter, E2F reporter RNA transcripts; actives raise or lower the signal. The method in brief: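 Cis-element reporter mRNA induction in transiently transfected HepG2, 24 h exposure. Activity fitted in both directions relative to DMSO negative control.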

Test [7] is described as follows: ATG_EGR_CIS: Attagene CIS-FACTORIAL HepG2 Assay for human Early Growth Response 1 (EGR1) (AID 2282938). The following applies: HepG2 Attagene CIS-FACTORIAL EGR reporter mRNA; actives raise or lower the signal. In a few lines:
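Cell-based multiplex transcription assay: HepG2 carrying transfected cis-element reporter units, 24 h chemical treatment. Fluorescence from capillary electrophoresis of RT-PCR products gives mRNA levels; fitting is bidirectional relative to DMSO.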

Test [8] is described as follows: ATG_M_19_CIS: Attagene CIS-FACTORIAL HepG2 Assay for M19 Transcription Factor (Internal Marker) (AID 2282939). The following applies: HepG2 Attagene CIS-FACTORIAL M19 internal marker reporter; actives raise or lower the signal. In a few lines:
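Readout: fluorescent reporter-transcript fragments by capillary electrophoresis after RT-PCR. Human HepG2 liver cells carried transfected MRTU constructs reporting endogenous transcription-factor activity; exposure 24 h. Gain or loss of signal fitted relative to DMSO.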

The nature of test [9]: ATG_Ets_CIS: Attagene CIS-FACTORIAL HepG2 Assay for human Erythroblast Transformation Specific (ETS) (AID 2282941). The following applies: HepG2 ETS cis-reporter transcription, actives raise or lower the signal. In a few lines: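 Human HepG2 hepatoma cells were transiently transfected with promoter-driven reporter constructs and treated for 24 hours. Reporter transcripts were quantified by RT-PCR with fluorescent primer extension; bidirectional curve fitting used DMSO as reference.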

Test [10] has as its target Hepatocyte nuclear factor 3-beta (Homo sapiens) (UniProt Q9Y261). In words: ATG_FoxA2_CIS: Attagene CIS-FACTORIAL HepG2 Assay for human Forkhead box A2 (FOXA2) (AID 2282942). The note with it: HepG2 cis-reporter transcription factor activity, 24 h; actives raise or lower the signal. The method in brief:
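In transiently transfected human HepG2 cells, promoter-driven reporter mRNA levels after 24 h chemical exposure are determined via RT-PCR with capillary electrophoresis. DMSO serves as baseline for bidirectional fitting.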

Test [11] can be described thus: ATG_FoxO_CIS: Attagene CIS-FACTORIAL HepG2 Assay for human Forkhead box O (FoxO) (AID 2282943). The following applies: HepG2 Attagene cis-reporter, FoxO element, mRNA; actives raise or lower the signal. In a few lines:
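Endogenous transcription factor activity read from multiplexed cis-promoter reporter transcripts in transiently transfected HepG2, 24 h after dosing. Reporter RNA measured via RT-PCR plus capillary electrophoresis of FAM-labeled products; gain or loss relative to DMSO.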

The nature of test [12]: ATG_GATA_CIS: Attagene CIS-FACTORIAL HepG2 Assay for human GATA Binding Protein (AID 2282944). The note with it: HepG2 GATA cis-element reporter, Attagene multiplex mRNA; actives raise or lower the signal. The method in brief:
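Read-out: fluorescent reporter mRNA fragments resolved by capillary electrophoresis after RT-PCR. Human liver HepG2 cells carried transiently transfected cis-regulated reporter constructs; chemicals incubated 24 h; gain or loss of signal fitted relative to DMSO.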

A short description of test [13]: ATG_GLI_CIS: Attagene CIS-FACTORIAL HepG2 Assay for human Zinc Finger Protein GLI1 (AID 2282945). The note with it: HepG2, Attagene cis-factorial reporter mRNA, GLI element; actives raise or lower the signal. In a few lines:
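Bidirectional curve fits relative to DMSO, using reporter mRNA levels from RT-PCR plus capillary electrophoresis. Cells were HepG2 transiently carrying cis-regulated reporter constructs, harvested 24 h after dosing.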

The nature of test [14]: ATG_M_06_CIS: Attagene CIS-FACTORIAL HepG2 Assay for M06 Transcription Factor (Internal Marker) (AID 2282950). The note with it: HepG2 Attagene CIS-FACTORIAL M06 internal marker reporter; actives raise or lower the signal. In a few lines: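 Terse: HepG2, transient MRTU transfection (FuGene 6), 24 h dosing; total RNA, oligo(dT) RT, PCR, FAM label, HpaI cut, capillary electrophoresis; bidirectional fit vs DMSO baseline; background-control endpoint.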

Test [15] can be described thus: ATG_MRE_CIS: Attagene CIS-FACTORIAL HepG2 Assay for human Metal Responsive Element (MRE) (AID 2282954). The following applies: HepG2 MRE cis-reporter transcription, Attagene multiplex; actives raise or lower the signal. The method in brief:
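Transient MRTU transfection of HepG2 (FuGene 6); 24 h dosing; total RNA → oligo(dT) RT, PCR, 6-FAM primer extension, HpaI cut, CE. Bidirectional fit vs DMSO.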

Test [16] deals with Paired box protein Pax-6 (Homo sapiens) (UniProt P26367). Put plainly: ATG_Pax6_CIS: Attagene CIS-FACTORIAL HepG2 Assay for human Paired Box 6 (PAX6) (AID 2282956). The note with it: HepG2 CIS-FACTORIAL PAX6 reporter transcription, RNA readout; actives raise or lower the signal. In a few lines: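 Multiplexed cis-reporter HepG2 system; 24 h treatment; reporter mRNA read by RT-PCR/CE fluorescence; bidirectional fit vs DMSO.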
Paired box protein Pax-6 (Homo sapiens), sequence (P26367 whole entry, looked up): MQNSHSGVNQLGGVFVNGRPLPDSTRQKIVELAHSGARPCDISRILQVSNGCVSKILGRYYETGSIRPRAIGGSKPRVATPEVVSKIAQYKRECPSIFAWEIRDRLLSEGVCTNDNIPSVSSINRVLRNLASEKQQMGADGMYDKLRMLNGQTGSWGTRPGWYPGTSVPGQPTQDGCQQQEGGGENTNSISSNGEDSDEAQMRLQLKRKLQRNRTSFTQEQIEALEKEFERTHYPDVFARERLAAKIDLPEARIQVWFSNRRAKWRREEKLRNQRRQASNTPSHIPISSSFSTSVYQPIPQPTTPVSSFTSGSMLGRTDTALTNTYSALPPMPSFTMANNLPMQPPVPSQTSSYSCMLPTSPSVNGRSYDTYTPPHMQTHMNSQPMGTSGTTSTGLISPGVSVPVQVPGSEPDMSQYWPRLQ

Test [17] can be described thus: ATG_PXRE_CIS: Attagene CIS-FACTORIAL HepG2 Assay for human Pregnane X Receptor Element (PXRE) (AID 2282957). The note with it: HepG2 Attagene CIS-FACTORIAL PXRE reporter, mRNA; actives raise or lower the signal. The method in brief: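 Transfect HepG2 with MRTUs (cis promoter elements); dose chemical, incubate 24 h; isolate RNA, RT with oligo(dT), PCR, 6-FAM label, HpaI cut, CE. Gain/loss fit vs DMSO.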

The nature of test [18]: ATG_Sox_CIS: Attagene CIS-FACTORIAL HepG2 Assay for human SRY-box transcription factor (SOX) (AID 2282960). The note with it: HepG2 Attagene cis-factorial SOX reporter, mRNA; actives raise or lower the signal. The method in brief: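 After 24 h of chemical treatment, transfected HepG2 reporter cells are lysed for total RNA. Transcript levels come from RT-PCR with labelled primer extension and capillary electrophoresis, analysed bidirectionally versus DMSO.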

The target of test [19] is Transcription factor Sp1 (Homo sapiens) (UniProt P08047). Put plainly: ATG_Sp1_CIS: Attagene CIS-FACTORIAL HepG2 Assay for human Specificity Protein 1 (Sp1) (AID 2282961). The note with it: HepG2 Sp1 cis-reporter transcription, actives raise or lower the signal. The method in brief: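 Sp1-driven reporter mRNA, read as capillary electrophoresis fluorescence after RT-PCR, in transiently transfected HepG2 cells dosed for 24 h; signal change in either direction relative to DMSO.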
Transcription factor Sp1 (Homo sapiens), sequence (P08047 whole entry, looked up): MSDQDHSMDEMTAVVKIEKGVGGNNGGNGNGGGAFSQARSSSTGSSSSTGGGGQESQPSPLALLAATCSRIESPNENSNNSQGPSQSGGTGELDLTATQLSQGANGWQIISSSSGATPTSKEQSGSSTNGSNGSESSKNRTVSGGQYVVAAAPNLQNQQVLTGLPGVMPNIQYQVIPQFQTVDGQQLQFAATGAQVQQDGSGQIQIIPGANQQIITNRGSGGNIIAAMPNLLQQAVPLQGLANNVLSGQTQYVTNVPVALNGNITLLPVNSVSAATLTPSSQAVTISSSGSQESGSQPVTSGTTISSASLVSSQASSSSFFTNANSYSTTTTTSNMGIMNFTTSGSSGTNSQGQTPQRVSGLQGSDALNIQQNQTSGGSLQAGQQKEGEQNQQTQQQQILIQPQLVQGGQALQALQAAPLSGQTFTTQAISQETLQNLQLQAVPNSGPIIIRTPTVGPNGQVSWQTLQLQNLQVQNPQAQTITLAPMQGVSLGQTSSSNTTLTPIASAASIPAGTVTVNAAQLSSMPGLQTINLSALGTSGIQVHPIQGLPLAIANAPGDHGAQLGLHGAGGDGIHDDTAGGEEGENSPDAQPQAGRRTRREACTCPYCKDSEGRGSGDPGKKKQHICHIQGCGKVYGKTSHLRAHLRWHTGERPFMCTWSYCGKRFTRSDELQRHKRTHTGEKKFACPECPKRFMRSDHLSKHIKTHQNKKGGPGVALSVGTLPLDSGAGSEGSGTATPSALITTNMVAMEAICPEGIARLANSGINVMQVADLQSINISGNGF

Test [20] in a line: ATG_SREBP_CIS: Attagene CIS-FACTORIAL HepG2 Assay for human Sterol Regulatory Element Binding (SREBP) (AID 2282962). The following applies: HepG2 Attagene cis-factorial SREBP reporter, mRNA; actives raise or lower the signal. The method in brief: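 mRNA induction of transfected cis-promoter reporters in HepG2 cells, 24 h post-dose. Detection: RT-PCR with 6-FAM-labelled products, HpaI digest, capillary electrophoresis. DMSO served as negative control and baseline.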

The source made the active and inactive calls. Rule for the calls: active = hit-call score of the fitted dose curve at least 0.9, where 1 is the maximum; inactive = score below 0.9.

Transcription factor E2F1 (Homo sapiens), sequence (Q01094 whole entry, looked up): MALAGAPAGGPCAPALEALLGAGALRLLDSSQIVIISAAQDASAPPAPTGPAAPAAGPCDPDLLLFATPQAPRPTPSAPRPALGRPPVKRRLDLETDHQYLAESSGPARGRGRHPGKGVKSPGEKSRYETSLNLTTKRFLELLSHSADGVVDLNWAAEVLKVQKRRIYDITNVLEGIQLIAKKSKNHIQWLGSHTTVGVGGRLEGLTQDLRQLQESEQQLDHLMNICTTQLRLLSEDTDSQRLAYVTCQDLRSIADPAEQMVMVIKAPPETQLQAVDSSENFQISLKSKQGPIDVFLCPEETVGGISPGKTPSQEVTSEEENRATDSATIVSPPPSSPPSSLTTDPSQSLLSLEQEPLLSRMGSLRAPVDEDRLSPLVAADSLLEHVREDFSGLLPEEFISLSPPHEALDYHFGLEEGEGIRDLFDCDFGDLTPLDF
CCAAT/enhancer-binding protein beta (Homo sapiens), sequence (P17676 whole entry, looked up, the tested form may be a part): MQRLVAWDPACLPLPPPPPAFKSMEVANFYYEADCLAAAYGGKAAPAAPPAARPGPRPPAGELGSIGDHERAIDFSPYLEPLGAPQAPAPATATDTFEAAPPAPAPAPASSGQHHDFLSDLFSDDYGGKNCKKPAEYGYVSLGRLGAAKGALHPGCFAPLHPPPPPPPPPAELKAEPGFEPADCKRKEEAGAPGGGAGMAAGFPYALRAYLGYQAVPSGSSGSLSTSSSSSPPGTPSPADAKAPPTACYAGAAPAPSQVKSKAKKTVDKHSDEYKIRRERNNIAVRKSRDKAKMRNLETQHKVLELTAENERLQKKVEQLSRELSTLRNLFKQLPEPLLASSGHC
Hepatocyte nuclear factor 3-beta (Homo sapiens), sequence (Q9Y261 whole entry, looked up): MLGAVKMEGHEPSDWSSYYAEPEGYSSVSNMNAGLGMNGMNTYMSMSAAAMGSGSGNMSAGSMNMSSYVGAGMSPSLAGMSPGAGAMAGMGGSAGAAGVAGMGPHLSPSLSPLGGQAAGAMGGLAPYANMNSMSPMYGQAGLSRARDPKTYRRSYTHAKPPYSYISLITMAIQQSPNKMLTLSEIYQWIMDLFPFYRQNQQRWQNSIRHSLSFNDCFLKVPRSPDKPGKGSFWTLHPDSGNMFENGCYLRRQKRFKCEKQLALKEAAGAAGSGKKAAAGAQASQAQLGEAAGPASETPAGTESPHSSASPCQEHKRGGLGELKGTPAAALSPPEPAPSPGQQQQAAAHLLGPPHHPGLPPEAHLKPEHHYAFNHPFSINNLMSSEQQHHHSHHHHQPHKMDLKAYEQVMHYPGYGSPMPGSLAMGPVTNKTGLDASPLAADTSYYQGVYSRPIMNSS

In general, AC50 refers to the concentration at which the activity in the assay is half-maximal. Turning to `[Cl][Sb]([Cl])[Cl]`, the call in test [1], in [2], in test [3], in test [4], in test [5] and in test [6] was inactive. The compound was called inactive in test [8], in test [9], in test [10], in test [11], in test [12] and in test [13]. For the same compound, the call in [14], in test [15], in test [17], in [18], in test [19] and in test [20] was inactive. Moreover, the values for the AC50 in test [7] and in [16] were 140 µM (active) and 133 µM (active), respectively.
In the case of `CCNCC`, the result in [1], in test [2], in test [3], in test [4], in [5] and in test [6] was inactive. For the same compound, the compound was classed as inactive in test [7], in test [8], in test [9], in test [10], in test [11] and in test [12]. For the same compound, the result in test [13], in test [14], in test [15], in [16], in [17] and in [18] was inactive. Moreover, the call in [19] and in [20] was inactive.
`Cc1ncc(C[n+]2csc(CCO)c2C)c(N)n1`: the outcome in test [1], in [2], in test [3], in [4], in [5] and in test [6] was inactive. In addition, the compound was classed as inactive in test [7], in test [8], in [9], in test [10], in test [11] and in test [12]. The outcome in test [13], in [14], in [15], in test [16], in test [17] and in test [18] was inactive. Besides, the call in test [19] and in test [20] was inactive.
Turning to `O=c1c2ccccc2c(=O)c2c1cc(Cl)c1[nH]c3c([nH]c12)c(Cl)cc1c(=O)c2ccccc2c(=O)c13`, the outcome in [1], in test [2], in test [3], in test [4], in [6] and in [7] was inactive. The result in test [8], in test [9], in [10], in test [11], in [12] and in test [13] was inactive. The result in [14], in [15], in test [16], in test [18], in test [19] and in [20] was inactive. Moreover, the AC50 is 26.1 µM (active) in test [5] and 11.2 µM (active) in test [17].
Regarding `CCCCCCC1CCOC1=O` (stereo not given), the compound was classed as inactive in [1], in test [2], in test [3], in [4], in [5] and in test [6]. For the same compound, the compound was called inactive in [7], in test [8], in test [9], in [10], in test [11] and in test [12]. For the same compound, the compound was called inactive in test [13], in test [14], in test [15], in test [16], in test [18] and in test [19]. Moreover, in test [20], the outcome was inactive. Also, the AC50 in test [17] is 100 µM (active).
For the compound `O=S(=O)(c1ccccc1)c1ccccc1`, the result in [1], in [2], in test [3], in test [4], in test [5] and in [6] was inactive. Besides, the outcome in [7], in test [8], in [9], in test [10], in test [11] and in test [12] was inactive. In addition, the call in test [13], in test [14], in test [15], in test [16], in [18] and in test [19] was inactive. Further, the outcome in test [20] was inactive. Further, the half-maximal activity concentration (AC50) in test [17] was 20.1 µM (active).
Turning to `SCc1ccco1`, the compound was called inactive in test [1], in test [2], in test [3], in test [4], in test [5] and in test [6]. Besides, the compound was classed as inactive in [7], in test [8], in test [9], in test [10], in test [11] and in test [12]. For the same compound, the compound was called inactive in test [13], in test [14], in test [15], in [16], in test [18] and in test [19]. In addition, the compound was classed as inactive in [20]. The AC50 in [17] is 27.7 µM (active).
